Laboratory results as given in PubChem BioAssay (Tox21).
Where “and” joins values, the source holds several entries; their conditions need not be identical. Equal entries are not always repeated. Results filed as inconclusive are left out. Calls of active or inactive are those of the source. The call rests on the fitted dose curve; in most records, active means well fitted inhibition curve with a large enough effect in the repeat runs; inconclusive means weak or mixed curves; inactive means no such curve, though single readings can be large or run the other way.

These compounds were tested against Cytochrome P450 1A2 (Homo sapiens) (UniProt P05177) (assay: Cytochrome P450 Family 1 Subfamily A Member 2 (CYP1A2) small molecule antagonists: luciferase reporter qHTS assay (AID 1671199; further: nearly all actives have a fitted effect of over 50% in size)). Details: P450-Glo CYP1A2 enzyme, luciferin luminescence, 1 h; series mostly up to 53 µM.
Chain of Cytochrome P450 1A2 (Homo sapiens) (P05177 whole entry, looked up): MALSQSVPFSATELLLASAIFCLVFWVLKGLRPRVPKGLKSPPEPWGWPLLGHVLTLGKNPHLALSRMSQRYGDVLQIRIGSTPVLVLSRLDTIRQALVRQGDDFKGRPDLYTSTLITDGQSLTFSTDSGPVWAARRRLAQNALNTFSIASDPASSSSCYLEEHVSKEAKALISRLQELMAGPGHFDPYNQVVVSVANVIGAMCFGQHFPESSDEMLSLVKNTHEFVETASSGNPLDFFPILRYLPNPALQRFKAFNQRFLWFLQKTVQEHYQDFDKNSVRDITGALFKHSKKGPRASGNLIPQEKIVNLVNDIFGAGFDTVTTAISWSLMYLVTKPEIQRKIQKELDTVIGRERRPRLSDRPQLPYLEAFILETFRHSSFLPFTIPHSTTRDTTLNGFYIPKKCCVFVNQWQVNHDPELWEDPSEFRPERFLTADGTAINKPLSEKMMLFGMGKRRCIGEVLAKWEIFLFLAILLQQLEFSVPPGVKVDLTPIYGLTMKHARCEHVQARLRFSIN
In short: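 Enzymatic CYP1A2 assay, human, luminescent: 10 min compound–enzyme–substrate preincubation, 1 h NADPH-dependent turnover, 20 min detection step, room temperature throughout. Reduced light indicates lower CYP1A2 activity.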
Potency means the concentration at half of the fitted maximal effect.

Structure (SMILES) | Potency
CCCCCOC(=O)CCCC | inactive
C=CC(=O)OCCn1c(=O)n(CCOC(=O)C=C)c(=O)n(CCOC(=O)C=C)c1=O | 39.9 µM (active)
CCC(Cl)C(Cl)C(Cl)CC(Cl)C(Cl)C(C)Cl (centres undefined) | 35.6 µM (active)
CCN(Cc1cccnc1)C(=O)c1cccc(Cl)c1[C@]1(C)C(=O)N(Cc2ccc(OC)cc2OC)c2ccc(Cl)cc21 | inactive
c1ccc(CSCc2ccccc2)cc1 | 31.6 µM (active)
C=C(C)C(=O)OCC[N+](C)(C)C | 15.8 µM (active)
CC/C(=C(\c1ccc(O)cc1)c1ccc(OCCN(C)C)cc1)c1ccccc1 | inactive
CCC1OCC(COc2ccc(Oc3ccccc3)cc2)O1 (centres undefined) | 25.2 µM (active)
CCCCCCOC(=O)c1ccc(O)cc1 | 11.3 µM (active) and 8.94 µM (active)
O=C1c2c(O)ccc(Nc3ccc(CCO)cc3)c2C(=O)c2c([N+](=O)[O-])ccc(O)c21 | 31.7 µM (active)
O=C(c1ccc(O)cc1O)c1ccc(O)cc1O | 12.6 µM (active) and 11.2 µM (active)
C[C@]12CCC(=O)C=C1CC[C@@H]1[C@@H]2[C@@H](O)C[C@@]2(C)[C@H]1CC[C@]2(O)C(=O)COC(=O)CCC(=O)O | inactive
Nc1ccc2cc(S(=O)(=O)O)cc(O)c2c1N=Nc1ccccc1C(F)(F)F | 39.9 µM (active)
O=C(Oc1cccc2cccnc12)c1ccccc1 | 17.4 µM (active)
CC1(C)CCC(C)(C)c2cc(C(=O)Nc3ccc(C(=O)O)cc3)ccc21 | inactive
O=C(Oc1ccccc1)c1ccccc1C(=O)Oc1ccccc1 | 5.64 µM (active)
O=C1C=CC(=O)N1 | 32.6 µM (active)

Structure (SMILES) | Potency
CCCCCCCC/C=C\CCCCCCCCOCCO | inactive
CC[C@H]1O[C@]2(CC[C@@H]1C)C[C@@H]1C[C@@H](C/C=C(\C)C[C@@H](C)/C=C/C=C3\CO[C@@H]4[C@H](O)C(C)=C[C@@H](C(=O)O1)[C@]34O)O2 | inactive
CN(C)c1ccc(C2(c3ccc(N(C)C)cc3)OC(=O)c3cc(N(C)C)ccc32)cc1 | inactive
CCCCN1C(=O)[C@@H]([C@H](O)C2CCCCC2)NC(=O)C12CCN(Cc1ccc(Oc3ccc(C(=O)O)cc3)cc1)CC2 | inactive
CCCCCCCCCCCC[N+](C)(C)CCCCCCCCCCCC | 71 µM (active)
CN(C)c1ccc(SC#N)cc1 | 5.64 µM (active)
Nc1ccc2c3c(cccc13)-c1ccccc1-2 | 0.128 µM (active)
CC(C)(C)CC(C)(C)c1ccc(OCCOCC[N+](C)(C)Cc2ccccc2)cc1 | inactive
Oc1ccc2cc(SSc3ccc4cc(O)ccc4c3)ccc2c1 | 63.4 µM (active) and 63.3 µM (active)
CCc1cc(Cc2cc(CC)cc(C(C)(C)C)c2O)c(O)c(C(C)(C)C)c1 | inactive
CCCN(CCC)c1c([N+](=O)[O-])cc(C(F)(F)F)c(N)c1[N+](=O)[O-] | 2 µM (active)
C=CC(=O)OCC(CO)(COCC(COC(=O)C=C)(COC(=O)C=C)COC(=O)C=C)COC(=O)C=C | inactive
NC(=O)C1(N2CCCCC2)CCN(CCCN2c3ccccc3CCc3ccc(Cl)cc32)CC1 | inactive
O=CC=C(c1ccccc1)c1ccccc1 | 20.2 µM (active)
Cc1ccc(O)c2ncccc12 | 15.5 µM (active)
C/C=C(\C)C(=O)OCc1ccccc1 | 35.6 µM (active)
O=c1[nH]sc2ccccc12 | 31.7 µM (active)
